The full ranking holds about 33,000 sequences; the median of “E-score (-0.5 to 0.5)” is about -0.017, and the highest 2% start at about 0.3. The sample holds the highest values, similar sequences and a random draw of the others, so the mix is not that of the screen.
molecular target: T1, Sut1 (UniProt P53032); test: PBM E-score (8-mer binding enrichment) (E-score (-0.5 to 0.5)); higher = stronger / more preferred TF binding; conditions: protein concentration: 200 nM; construct: GST-full length
T1 sequence: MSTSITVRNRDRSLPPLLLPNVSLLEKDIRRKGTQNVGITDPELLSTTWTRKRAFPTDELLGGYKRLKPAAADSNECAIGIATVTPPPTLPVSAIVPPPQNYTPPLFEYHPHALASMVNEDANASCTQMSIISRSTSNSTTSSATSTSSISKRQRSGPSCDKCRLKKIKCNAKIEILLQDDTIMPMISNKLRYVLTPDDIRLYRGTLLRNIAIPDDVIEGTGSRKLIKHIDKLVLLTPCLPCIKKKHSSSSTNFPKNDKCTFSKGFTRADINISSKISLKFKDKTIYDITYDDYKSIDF
Description: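 Universal 'all 10-mer' protein binding microarrays (Agilent AMADID 015681) probed with GST-tagged S. cerevisiae TFs (full-length or DBD) made by in vitro transcription/translation (PURExpress), about 100-200 nM. Bound TF was detected with fluorescent anti-GST. Each ungapped 8-mer (which stands for itself and its reverse complement) is scored by the PBM enrichment score (E-score), a modified Wilcoxon-Mann-Whitney statistic from -0.5 to +0.5, computed with the Universal PBM Analysis Suite. Scale: above 0.35 generally sequence-specific binding.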

Question: For AGCCTACT, which “PBM E-score” value is on record?
Answer: The value was -0.134.

Question: How did the “PBM E-score” value turn out when CCGGAGTC was run?
Answer: The value was 0.484.

Question: With CAATGATA as the sequence, how does the “PBM E-score” value read?
Answer: Its value is 0.144.

Question: Which “PBM E-score” value does the source give for GTAAAATA here?
Answer: Its value is 0.145.

Question: With ATTCTCAG as the sequence, how does the “PBM E-score” value read?
Answer: Its value is 0.00054.

Question: With AGGATCGC as the sequence, how does the “PBM E-score” value read?
Answer: The value was -0.214.

Question: How did the “PBM E-score” value turn out when GCTAGTAC was run?
Answer: The value was -0.14.

Question: CCATCGGA was tested. Which “PBM E-score” value did it give?
Answer: The value was 0.255.

Question: With CTGAGCGA as the sequence, how does the “PBM E-score” value read?
Answer: The value was -0.162.

Question: CAACGGAA was tested. Which “PBM E-score” value did it give?
Answer: The value was 0.25.

Question: How did the “PBM E-score” value turn out when TACCACCA was run?
Answer: The value was 0.0245.

Question: How did the “PBM E-score” value turn out when AGCTCGGA was run?
Answer: The value was 0.336.

Question: For GCTTCTTA, which “PBM E-score” value is on record?
Answer: The value was 0.0688.

Question: ATAAAATG was tested. Which “PBM E-score” value did it give?
Answer: Its value is 0.289.

Question: For TAGCGTCA, which “PBM E-score” value is on record?
Answer: Its value is -0.116.

Question: GAAATTGC was tested. Which “PBM E-score” value did it give?
Answer: The value was -0.0449.

Question: For ACCCAGGA, which “PBM E-score” value is on record?
Answer: The value was -0.13.

Question: Which “PBM E-score” value does the source give for ACCCAGAC here?
Answer: Its value is -0.0554.

Question: How did the “PBM E-score” value turn out when TCATCGGA was run?
Answer: The value was 0.395.

Question: Which “PBM E-score” value does the source give for ACCGGAAC here?
Answer: Its value is 0.29.

Question: Which “PBM E-score” value does the source give for AACATGGG here?
Answer: Its value is -0.00269.

Question: Which “PBM E-score” value does the source give for ATACGCTG here?
Answer: Its value is 0.025.

Question: Which “PBM E-score” value does the source give for TCCCGGAA here?
Answer: The value was 0.228.

Question: For GCAGAGGA, which “PBM E-score” value is on record?
Answer: Its value is -0.102.

Question: How did the “PBM E-score” value turn out when CGGAGCGA was run?
Answer: Its value is 0.325.

Question: TTATAAAA was tested. Which “PBM E-score” value did it give?
Answer: Its value is 0.314.

Question: CCGGGTTC was tested. Which “PBM E-score” value did it give?
Answer: Its value is -0.0363.

Question: GATTCCGC was tested. Which “PBM E-score” value did it give?
Answer: Its value is 0.0522.

Question: With ACATTAAA as the sequence, how does the “PBM E-score” value read?
Answer: Its value is 0.259.

Question: How did the “PBM E-score” value turn out when AAAACTAT was run?
Answer: Its value is 0.231.

Question: CTATAACC was tested. Which “PBM E-score” value did it give?
Answer: Its value is -0.00144.

Question: For CAGTCAAA, which “PBM E-score” value is on record?
Answer: The value was 0.0987.

Question: Which “PBM E-score” value does the source give for CGAGCCCG here?
Answer: The value was -0.187.

Question: With CATCTGAG as the sequence, how does the “PBM E-score” value read?
Answer: Its value is -0.143.

Question: Which “PBM E-score” value does the source give for AAGCGCAC here?
Answer: The value was 0.00639.

Question: With AATACTCC as the sequence, how does the “PBM E-score” value read?
Answer: The value was 0.199.

Question: With AGGGCAGA as the sequence, how does the “PBM E-score” value read?
Answer: The value was -0.348.

Question: Which “PBM E-score” value does the source give for ACCGGAAA here?
Answer: The value was 0.268.

Question: For ACACTTCA, which “PBM E-score” value is on record?
Answer: Its value is 0.0715.

Question: Which “PBM E-score” value does the source give for CGTCGGAG here?
Answer: The value was 0.422.

Question: How did the “PBM E-score” value turn out when GAGTGAAC was run?
Answer: The value was -0.111.

Question: Which “PBM E-score” value does the source give for GTAAGAAC here?
Answer: The value was 0.215.

Question: For CAGACTGC, which “PBM E-score” value is on record?
Answer: The value was -0.135.

Question: For AACTCGGA, which “PBM E-score” value is on record?
Answer: The value was 0.341.

Question: ATCTGGTG was tested. Which “PBM E-score” value did it give?
Answer: The value was -0.015.

Question: For CGCTCCAC, which “PBM E-score” value is on record?
Answer: The value was -0.012.

Question: With CTTTCGGC as the sequence, how does the “PBM E-score” value read?
Answer: The value was 0.0219.

Question: How did the “PBM E-score” value turn out when GCCGATAA was run?
Answer: Its value is 0.00363.

Question: For AAACCCGA, which “PBM E-score” value is on record?
Answer: The value was 0.198.

Question: ACATACTA was tested. Which “PBM E-score” value did it give?
Answer: Its value is 0.15.

Question: Which “PBM E-score” value does the source give for GCCCGGAA here?
Answer: The value was 0.244.

Question: ACCGGAGG was tested. Which “PBM E-score” value did it give?
Answer: Its value is 0.133.

Question: How did the “PBM E-score” value turn out when AATAATAA was run?
Answer: Its value is 0.304.

Question: Which “PBM E-score” value does the source give for CGGAAAGC here?
Answer: Its value is 0.275.

Question: With AGGACATA as the sequence, how does the “PBM E-score” value read?
Answer: Its value is -0.0903.

Question: For CAAGGCCC, which “PBM E-score” value is on record?
Answer: Its value is -0.132.

Question: With CACCGGCC as the sequence, how does the “PBM E-score” value read?
Answer: Its value is -0.231.

Question: Which “PBM E-score” value does the source give for CAGTCGAG here?
Answer: Its value is -0.103.

Question: Which “PBM E-score” value does the source give for TAATTTAA here?
Answer: The value was 0.283.

Question: For CATTTCAA, which “PBM E-score” value is on record?
Answer: The value was 0.275.

Question: For TGTATAAA, which “PBM E-score” value is on record?
Answer: Its value is 0.157.

Question: With ATGCGCTA as the sequence, how does the “PBM E-score” value read?
Answer: Its value is -0.0278.

Question: TAACCGGA was tested. Which “PBM E-score” value did it give?
Answer: The value was 0.332.

Question: CCGATAAA was tested. Which “PBM E-score” value did it give?
Answer: Its value is 0.343.

Question: How did the “PBM E-score” value turn out when ACACAGAT was run?
Answer: Its value is 0.00624.

Question: Which “PBM E-score” value does the source give for AATAAATG here?
Answer: Its value is 0.179.

Question: With AGCTAGGC as the sequence, how does the “PBM E-score” value read?
Answer: Its value is -0.232.

Question: How did the “PBM E-score” value turn out when AAATAAAT was run?
Answer: The value was 0.329.

Question: With CGGAGAGA as the sequence, how does the “PBM E-score” value read?
Answer: The value was 0.317.

Question: Which “PBM E-score” value does the source give for GAACTGTC here?
Answer: Its value is 0.00324.

Question: With ACCCCGGT as the sequence, how does the “PBM E-score” value read?
Answer: Its value is 0.191.

Question: How did the “PBM E-score” value turn out when ATTCTACC was run?
Answer: Its value is 0.0903.

Question: ACTTAAAC was tested. Which “PBM E-score” value did it give?
Answer: Its value is 0.241.

Question: Which “PBM E-score” value does the source give for ATATTATA here?
Answer: Its value is 0.249.

Question: CCCCGGCA was tested. Which “PBM E-score” value did it give?
Answer: Its value is 0.0139.

Question: GCGGACTA was tested. Which “PBM E-score” value did it give?
Answer: Its value is 0.404.

Question: GTTTCCGA was tested. Which “PBM E-score” value did it give?
Answer: The value was 0.332.

Question: With CACCGGCG as the sequence, how does the “PBM E-score” value read?
Answer: The value was 0.117.

Question: Which “PBM E-score” value does the source give for AAACACGT here?
Answer: Its value is 0.116.

Question: How did the “PBM E-score” value turn out when CGATCGGA was run?
Answer: The value was 0.246.

Question: For GCGGAGCA, which “PBM E-score” value is on record?
Answer: Its value is 0.152.

Question: With TAATTATA as the sequence, how does the “PBM E-score” value read?
Answer: Its value is 0.349.

Question: How did the “PBM E-score” value turn out when ATTCCGAG was run?
Answer: Its value is 0.341.

Question: Which “PBM E-score” value does the source give for GGCTCCCC here?
Answer: The value was -0.226.

Question: How did the “PBM E-score” value turn out when AATTTACC was run?
Answer: Its value is 0.143.

Question: How did the “PBM E-score” value turn out when ACAAGTCC was run?
Answer: The value was 0.374.
